# Measured values reported in the supplement of paper PMC10037445.
# ± gives the standard deviation of the averaged measurements. Over roughly 2,900 compounds, “NF-kB SEAP reporter activity, fold change vs agonist alone” has its median near 0.99; the highest 2% begin near 2.6. Many of the other results were omitted from the sample, so the highest values are more common in it than they were.
# Columns and labels:
# [1] = test system: RAW-Dual; experiment: NF-kB SEAP reporter activity, fold change vs agonist alone; higher = enhanced NF-kB activity; conditions: library stock concentration (final ~1000-fold dilution): 10 mM
# How it was run: (§1)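 Library stock was pin-tooled at 50 nL into 384-well plates of RAW-Dual macrophages (50,000 cells/well, DMEM), followed 1 h later by a PRR agonist, and the cells were kept at 37 °C, 5% CO2. Supernatant collected after 20 hours was read for IRF by QuantiLuc luminescence and for NF-κB by QuantiBlue absorbance at 620 nm. Reporter activity is fold change over agonist-alone wells, and a well counted as cytotoxic when its IncuCyte confluency was below 70% of agonist controls in both mask sets.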
# [2] = test system: RAW-Dual; experiment: NF-kB SEAP reporter activity, fold change vs agonist alone; cytotoxicity flag (confluency mask): cytotoxic (confluency <70% of control); higher = enhanced NF-kB activity
# How it was run: as §1
# [3] = test system: RAW-Dual; experiment: NF-kB SEAP reporter activity, fold change vs agonist alone; cytotoxicity flag (confluency mask): not cytotoxic; higher = enhanced NF-kB activity
# How it was run: as §1
# [4] = cytotoxicity flag (confluency mask): cytotoxic (confluency <70% of control), agonist: Imiquimod (TLR7) […]
# [5] = cytotoxicity flag (confluency mask): cytotoxic (confluency <70% of control), agonist: MPLA (TLR4) […]
# [6] = agonist: ODN 1826 (TLR9) 0.5 ug/mL
# [7] = agonist: Pam2CSK4 (TLR2/6) 0.1 ug/mL
# [8] = agonist: Pam3CSK4 (TLR2/1) 0.1 ug/mL
# [9] = cytotoxicity flag (confluency mask): not cytotoxic, agonist: Imiquimod (TLR7) […]
# [10] = cytotoxicity flag (confluency mask): not cytotoxic, agonist: MPLA (TLR4) […]
compound,measurement,setting,value
CCS(=O)(=O)N1CCN(c2ccc(Nc3ncc(C(N)=O)c(NC4CC4)n3)cc2)CC1.Cl,NF-kB SEAP reporter activity,[1]; [4],0.23
same,NF-kB SEAP reporter activity,[1]; [5],0.398
CCS(=O)(=O)N1CCN(c2ccc(Nc3ncc(C(N)=O)c(NC4CC4)n3)cc2)CC1.Cl (library stock concentration (final ~1000-fold dilution): 10 mM),NF-kB SEAP reporter activity,[2]; agonist: LPS (TLR4) 0.1 ug/mL,0.273
same,NF-kB SEAP reporter activity,[2]; [6],0.218
same,NF-kB SEAP reporter activity,[2]; [7],0.0746
same,NF-kB SEAP reporter activity,[2]; [8],0.121
CCOc1ccc(Cc2cc(C3OC(CO)C(O)C(O)C3O)ccc2Cl)cc1 (centres undefined) (library stock concentration (final ~1000-fold dilution): 10 mM),NF-kB SEAP reporter activity,[3]; agonist: LPS (TLR4) 0.1 ug/mL,1.04
same,NF-kB SEAP reporter activity,[3]; [6],1.2
same,NF-kB SEAP reporter activity,[3]; [7],1.01
same,NF-kB SEAP reporter activity,[3]; [8],1.1
CCOc1ccc(Cc2cc(C3OC(CO)C(O)C(O)C3O)ccc2Cl)cc1 (centres undefined),NF-kB SEAP reporter activity,[1]; [9],1.04
same,NF-kB SEAP reporter activity,[1]; [10],1.03
CCC1(O)CC2CN(CCc3c([nH]c4ccccc34)C(C(=O)OC)(c3cc4c(cc3OC)N(C=O)C3C(O)(C(=O)OC)C(OC(C)=O)C5(CC)C=CCN6CCC43C65)C2)C1.O=S(=O)(O)O (centres undefined) (library stock concentration (final ~1000-fold dilution): 10 mM),NF-kB SEAP reporter activity,[3]; agonist: LPS (TLR4) 0.1 ug/mL,5.34
same,NF-kB SEAP reporter activity,[3]; [6],3.28
same,NF-kB SEAP reporter activity,[3]; [7],1.99
same,NF-kB SEAP reporter activity,[3]; [8],2.22
CCC1=CC2CN(C1)Cc1c([nH]c3ccccc13)C(C(=O)OC)(c1cc3c(cc1OC)N(C)C1C(O)(C(=O)OC)C(OC(C)=O)C4(CC)C=CCN5CCC31C54)C2 (centres undefined),NF-kB SEAP reporter activity,[1]; [4],2.47
same,NF-kB SEAP reporter activity,[1]; [5],2.6
CCC1(O)CC2CN(CCc3c([nH]c4ccccc34)C(C(=O)OC)(c3cc4c(cc3OC)N(C)C3C(O)(C(=O)OC)C(OC(C)=O)C5(CC)C=CCN6CCC43C65)C2)C1.O=S(=O)(O)O (centres undefined) (library stock concentration (final ~1000-fold dilution): 10 mM),NF-kB SEAP reporter activity,[2]; agonist: LPS (TLR4) 0.1 ug/mL,5.91
same,NF-kB SEAP reporter activity,[2]; [6],2.96
same,NF-kB SEAP reporter activity,[2]; [7],1.48
same,NF-kB SEAP reporter activity,[2]; [8],1.94
CCC1=CC2CN(C1)Cc1c([nH]c3ccccc13)C(C(=O)OC)(c1cc3c(cc1OC)N(C)C1C(O)(C(=O)OC)C(OC(C)=O)C4(CC)C=CCN5CCC31C54)C2 (centres undefined) (library stock concentration (final ~1000-fold dilution): 10 mM),NF-kB SEAP reporter activity,[2]; agonist: LPS (TLR4) 0.1 ug/mL,5.34
same,NF-kB SEAP reporter activity,[2]; [6],0.35
same,NF-kB SEAP reporter activity,[2]; [7],1.78
same,NF-kB SEAP reporter activity,[2]; [8],1.95
CCC1(O)CC2CN(CCc3c([nH]c4ccccc34)C(C(=O)OC)(c3cc4c(cc3OC)N(C=O)C3C(O)(C(=O)OC)C(OC(C)=O)C5(CC)C=CCN6CCC43C65)C2)C1.O=S(=O)(O)O (centres undefined),NF-kB SEAP reporter activity,[1]; [9],2.54
same,NF-kB SEAP reporter activity,[1]; [10],2.37
CCC1(O)CC2CN(CCc3c([nH]c4ccccc34)C(C(=O)OC)(c3cc4c(cc3OC)N(C)C3C(O)(C(=O)OC)C(OC(C)=O)C5(CC)C=CCN6CCC43C65)C2)C1.O=S(=O)(O)O (centres undefined),NF-kB SEAP reporter activity,[1]; [4],2.51
same,NF-kB SEAP reporter activity,[1]; [5],2.53
C=CC(=O)Nc1cc(Nc2nccc(-c3cn(C)c4ccccc34)n2)c(OC)cc1N(C)CCN(C)C.CS(=O)(=O)O (library stock concentration (final ~1000-fold dilution): 10 mM),NF-kB SEAP reporter activity,[2]; agonist: LPS (TLR4) 0.1 ug/mL,2.39
same,NF-kB SEAP reporter activity,[2]; [6],0.214
same,NF-kB SEAP reporter activity,[2]; [7],1.28
same,NF-kB SEAP reporter activity,[2]; [8],0.898
C=CC(=O)Nc1cc(Nc2nccc(-c3cn(C)c4ccccc34)n2)c(OC)cc1N(C)CCN(C)C.CS(=O)(=O)O,NF-kB SEAP reporter activity,[1]; [5],1.91
O=[N+]([O-])c1ccc(Nc2ccccc2-c2ccccc2)c2nonc12 (library stock concentration (final ~1000-fold dilution): 10 mM),NF-kB SEAP reporter activity,[3]; agonist: LPS (TLR4) 0.1 ug/mL,2.02
same,NF-kB SEAP reporter activity,[3]; [6],1.02
same,NF-kB SEAP reporter activity,[3]; [7],0.555
same,NF-kB SEAP reporter activity,[3]; [8],0.754
O=[N+]([O-])c1ccc(Nc2ccccc2-c2ccccc2)c2nonc12,NF-kB SEAP reporter activity,[1]; [9],0.973
same,NF-kB SEAP reporter activity,[1]; [10],1.33
CC(C)(C)C(=O)N1N=CCC1c1ccccc1 (centres undefined),NF-kB SEAP reporter activity,[1]; [9],0.871 ± 0.094
same,NF-kB SEAP reporter activity,[1]; [10],1.025 ± 0.0035
CC(C)(C)C(=O)N1N=CCC1c1ccccc1 (centres undefined) (library stock concentration (final ~1000-fold dilution): 10 mM),NF-kB SEAP reporter activity,[3]; agonist: LPS (TLR4) 0.1 ug/mL,1.02 ± 0.095
same,NF-kB SEAP reporter activity,[3]; [6],0.9171 ± 0.0045
same,NF-kB SEAP reporter activity,[3]; [7],0.983 ± 0.09
same,NF-kB SEAP reporter activity,[3]; [8],1.3 ± 0.015
O=C(C=Cn1cnc(-c2cc(C(F)(F)F)cc(C(F)(F)F)c2)n1)NNc1cnccn1 (library stock concentration (final ~1000-fold dilution): 10 mM),NF-kB SEAP reporter activity,[3]; agonist: LPS (TLR4) 0.1 ug/mL,0.255
same,NF-kB SEAP reporter activity,[3]; [6],0.841
same,NF-kB SEAP reporter activity,[3]; [7],0.42
same,NF-kB SEAP reporter activity,[3]; [8],0.428
O=C(C=Cn1cnc(-c2cc(C(F)(F)F)cc(C(F)(F)F)c2)n1)NNc1cnccn1,NF-kB SEAP reporter activity,[1]; [9],1.41
same,NF-kB SEAP reporter activity,[1]; [10],0.523
Cc1ccc(NC(=O)c2ccc(CN3CCC(N(C)C)C3)c(C(F)(F)F)c2)cc1Nc1nccc(-c2cncnc2)n1 (centres undefined) (library stock concentration (final ~1000-fold dilution): 10 mM),NF-kB SEAP reporter activity,[2]; agonist: LPS (TLR4) 0.1 ug/mL,0.247
same,NF-kB SEAP reporter activity,[2]; [6],0.833
same,NF-kB SEAP reporter activity,[2]; [7],1.4
same,NF-kB SEAP reporter activity,[2]; [8],1.16
Cc1ccc(NC(=O)c2ccc(CN3CCC(N(C)C)C3)c(C(F)(F)F)c2)cc1Nc1nccc(-c2cncnc2)n1 (centres undefined),NF-kB SEAP reporter activity,[1]; [4],2.42
same,NF-kB SEAP reporter activity,[1]; [5],1.36
Cc1nc(NC(=O)N2CCCC2C(N)=O)sc1-c1ccnc(C(C)(C)C(F)(F)F)c1 (centres undefined),NF-kB SEAP reporter activity,[1]; [9],1.35
same,NF-kB SEAP reporter activity,[1]; [10],1.13
Cc1nc(NC(=O)N2CCCC2C(N)=O)sc1-c1ccnc(C(C)(C)C(F)(F)F)c1 (centres undefined) (library stock concentration (final ~1000-fold dilution): 10 mM),NF-kB SEAP reporter activity,[3]; agonist: LPS (TLR4) 0.1 ug/mL,1.65
same,NF-kB SEAP reporter activity,[3]; [6],1.78
same,NF-kB SEAP reporter activity,[3]; [7],1.43
same,NF-kB SEAP reporter activity,[3]; [8],1.09
C=CC(=O)NC1CCOCC1Nc1ncc2cc(-c3c(Cl)c(OC)cc(OC)c3Cl)ccc2n1 (centres undefined) (library stock concentration (final ~1000-fold dilution): 10 mM),NF-kB SEAP reporter activity,[3]; agonist: LPS (TLR4) 0.1 ug/mL,0.691
same,NF-kB SEAP reporter activity,[3]; [6],0.827
same,NF-kB SEAP reporter activity,[3]; [7],0.34
same,NF-kB SEAP reporter activity,[3]; [8],0.478
